The nature of test [1]: qHTS Assay for Identifying Gametocytocidal Compounds (AID 743244; active means well fitted curve in the direction sought with a large enough effect; an effect the other way counts as inactive or inconclusive;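 further: on the % scale 0 is the no-effect control and ±100 the full control effect; actives lower the fluorescent signal which means gametocytes are killed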). The following applies: P. falciparum 3D7 stage III-V gametocytes, alamarBlue, 72 h; max response: stronger effect = lower value. In outline:
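A resazurin-based viability read-out was applied to mature P. falciparum gametocytes: 72 h compound treatment, then 24 h dye incubation, with falling fluorescence signalling gametocytocidal effect.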
In general terms: qHTS replaces the single test concentration by a dilution series.

The nature of test [2]: qHTS profiling for inhibitors of Plasmodium falciparum (3D7) proliferation (AID 743322).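 Further: infected erythrocytes exposed to compound for 72 h before lysis; 100% = DMSO vehicle wells and 0% = 0.29 µM artemisinin.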 The following applies: P. falciparum 3D7 proliferation; at 28.7 µM (top of the series) unless noted. In outline: (§1)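 Parasite DNA was quantified by SYBR Green I fluorescence (ex 485, em 535 nm) after overnight lysis in saponin/Triton buffer at room temperature. Cultures at 0.3% parasitemia and 2.5% hematocrit were first exposed to compound for 72 h at 37 C; signals were normalised to artemisinin (0.29 uM) and vehicle wells.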

Test [3] in a line: qHTS profiling for inhibitors of Plasmodium falciparum (DD2) proliferation (AID 743323). The following applies: lower = more inhibition; at 28.7 µM (top of the series) unless noted. In outline:
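P. falciparum Dd2-infected erythrocytes (0.3% parasitemia, 2.5% hematocrit) exposed 72 h at 37 C, 5% CO2. Lysis with SYBR Green, overnight at room temperature, fluorescence 485/535 nm; normalized to 0.29 uM artemisinin and DMSO.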

A short description of test [4]: qHTS profiling for inhibitors of Plasmodium falciparum (HB3) proliferation (AID 743324; active means well fitted curve in the direction sought with a large enough effect; an effect the other way counts as inactive or inconclusive;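 further: 100% = DMSO vehicle wells and 0% = artemisinin-treated control wells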). The following applies: Plasmodium falciparum HB3 blood-stage proliferation; at 28.7 µM (top of the series) unless noted. In a few lines: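 SYBR Green fluorescence (485 ex/535 em) of lysed cultures, incubated overnight at room temperature in the dark, quantifies parasite DNA. Infected erythrocytes at 0.3% parasitemia and 2.5% hematocrit were exposed 72 h; values normalized to DMSO and 0.29 uM artemisinin controls.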

A short description of test [5]: qHTS profiling of the MIPE4 collection as inhibitors of Plasmodium falciparum (3D7) proliferation (AID 743344).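 Further: scaled between DMSO vehicle wells and 0.29 µM artemisinin as full inhibition.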 To be noted: P. falciparum 3D7 in erythrocytes, SYBR Green DNA fluorescence, 72 h; at 28.5 µM (top of the series) unless noted. In outline: as §1
Test [6] can be described thus: qHTS profiling of the MIPE4 collection as inhibitors of Plasmodium falciparum (DD2) proliferation (AID 743345). To be noted: P. falciparum Dd2 in erythrocytes, SYBR Green DNA, 72 h; at 28.5 µM (top of the series) unless noted. In a few lines: as §1
Test [7] in a line: qHTS profiling of the MIPE4 collection as inhibitors of Plasmodium falciparum (DD2) proliferation (Rep 2) (AID 743346). To be noted: P. falciparum Dd2 in erythrocytes, SYBR Green DNA, 72 h; at 28.5 µM (top of the series) unless noted. In outline:
as §1

Test [8] can be described thus: qHTS profiling of the MIPE4 collection as inhibitors of Plasmodium falciparum (HB3) proliferation (AID 743347).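 Further: plate controls were DMSO vehicle wells for no effect and artemisinin wells for full effect.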 To be noted: P. falciparum HB3 in erythrocytes, SYBR Green DNA, 72 h; at 28.5 µM (top of the series) unless noted. In a few lines: as §1
Test [9] is described as follows: High-throughput drug toxicity screening in the BPDCN cell line Gen2.2 (AID 1224824).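 Further: cells exposed to compounds for 48 h before reading.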 To be noted: Gen2.2 BPDCN cells; at 45.8 µM (top of the series) unless noted. In outline: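 Gen2.2 cells (500/well) in phenol red-free RPMI with 10% FBS were exposed to compounds for 48 h at 37 °C, 5% CO2. Viability was read by CellTiter-Glo luminescence and normalized to DMSO (100%) and 9.2 uM bortezomib (0%).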

A short description of test [10]: High-throughput drug toxicity screening in the BPDCN cell line Cal-1 (AID 1224825). The following applies: Cal-1 BPDCN cell viability, qHTS; at 45.8 µM (top of the series) unless noted. In a few lines:
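Viability of the BPDCN line Cal-1 is measured as ATP-based luminescence (CellTiter-Glo) following 48 h incubation with compounds. Percent activity uses DMSO-treated wells as 100% and 9.2 uM bortezomib as 0%.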

The nature of test [11]: qHTS assay for measurement of the activity of small molecule inhibitors on Zika virus induced Caspase-3 activity in human iPSC derived neural progenitor cells (hNPCs) (AID 1224857; active means well fitted curve in the direction sought with a large enough effect; an effect the other way counts as inactive or inconclusive; further: % of control where 0% means no effect; nearly all actives have a fitted effect of over 65% in size). In outline:
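Quantitative HTS format: human iPSC neural progenitors, 1 h compound pretreatment, ZIKV 2 FFU/cell for 6 h at 37 C. Percent inhibition derived from luminescent caspase-3/7 signal between uninfected and infected controls.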

Test [12] in a line: qHTS assay for measurement of the activity of small molecule inhibitors on Zika virus induced Caspase-3 activity in human astrocytoma cells (AID 1224859; active means well fitted curve in the direction sought with a large enough effect; an effect the other way counts as inactive or inconclusive;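 further: plate controls were ZIKV-infected untreated cells for no effect and uninfected cells for full effect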). In outline: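 Readout is luminescence from Caspase-Glo 3/7 added after a 6 h ZIKV infection (2 FFU/cell) of compound-pretreated (1 h) SNB-19 cells; data expressed as % inhibition versus uninfected and infected wells.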
Test [13] is described as follows: qHTS Screen of the MIPE 4.0 Collection Against Ewings Sarcoma (EW8) (AID 1259255; active means well fitted curve in the direction sought with a large enough effect; an effect the other way counts as inactive or inconclusive; further: potency means the concentration at half of the fitted maximal effect; nearly all actives have a fitted effect of over 35% in size). In outline: (§2)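 Here, cells in 5% FBS RPMI were exposed for two days (48 h) to compound dilutions added four hours after plating. ATP-based CellTiter-Glo luminescence measured viability, normalized to vehicle and no-cell blanks.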
A short description of test [14]: qHTS Screen of the MIPE 4.0 Collection Against Ewings Sarcoma (TC71) (AID 1259253; active means well fitted curve in the direction sought with a large enough effect; an effect the other way counts as inactive or inconclusive; further: potency means the concentration at half of the fitted maximal effect; nearly all actives have a fitted effect of over 40% in size). In a few lines: as §2
The nature of test [15]: qHTS Screen of the MIPE 4.0 Collection Against Ewings Sarcoma (RDES) (AID 1259252; active means well fitted curve in the direction sought with a large enough effect; an effect the other way counts as inactive or inconclusive; further: potency means the concentration at half of the fitted maximal effect; nearly all actives have a fitted effect of over 35% in size). In outline: as §2

Inconclusive results are not listed. Activity calls are given as the source filed them. Unless noted, how the calls were made is not given here.

We go through 8 molecules from PubChem BioAssay (NCATS).

Take `CCOC(=O)C1=C[C@@]2(CC)CCCN3CCc4c(n1c1ccccc41)[C@H]32`: the max response in [1] is -2.64% (inactive). Further, the remaining parasite growth % (stronger effect = lower value) in [2] turned out to be 66.2% [at 18.4 µM]. Moreover, in [3], the activity, percent of control amounted to 56.5% [at 18.4 µM]. The remaining proliferation (% of control), lower = more inhibition in test [4] worked out at 25.8% [at 18.4 µM].

Turning to `CN[C@@H](C)C(=O)N[C@H]1CCCC[C@H]2CC[C@@H](C(=O)N[C@@H](c3ccccc3)c3cn(CCCCc4ccc(CCCCn5cc([C@@H](NC(=O)[C@@H]6CC[C@@H]7CCCC[C@H](NC(=O)[C@H](C)NC)C(=O)N76)c6ccccc6)nn5)cc4)nn3)N2C1=O`, in test [2], the remaining parasite growth % (stronger effect = lower value) is -0.81%. In [3], this molecule returned an activity, percent of control of 0.253%. In [4], the remaining proliferation (% of control), lower = more inhibition was -1.02%. Moreover, the parasite growth, % of DMSO control in test [5] amounted to 5.44%. This molecule returned a parasite growth remaining, % of DMSO control (lower = more inhibition) in test [6] of 8.15%. Further, in test [7], the parasite growth, % of control (lower = inhibition) is 9.02%. In addition, in test [8], the growth, % of control turned out to be 3.6%. In addition, in [9], the cell viability, % of control (lower = more cytotoxic) is 28%. For the same molecule, the viability (% of control) in [10] is 1.94%. Further, the Potency entry in test [11] and in test [12] was “inactive” each time. The Potency in test [13] is 26.4 µM (active).

`CCC(=O)N[C@H]1CC[C@H](C(=O)N(C)c2ccc(-c3nc4ccccc4o3)cc2)C1`: the max response in test [1] is 65.6% (inactive). For the same molecule, in test [2], the remaining parasite growth % (stronger effect = lower value) was found to be 58.5%. In test [3], this molecule came in with an activity, percent of control of 55.3%. Also, in test [4], the remaining proliferation (% of control), lower = more inhibition came out at 35.8%. This molecule came in with a parasite growth, % of DMSO control in [5] of 28.4%. This molecule yielded a parasite growth, % of control (lower = inhibition) in test [7] of 41.7%. For the same molecule, in test [8], the growth, % of control was determined as 33.6%. For the same molecule, in test [9], the cell viability, % of control (lower = more cytotoxic) is 198%. In [10], the viability (% of control) was determined as 92.1%. Moreover, the Potency result in test [11] and in test [12] was “inactive” each time. Further, the Potency in [14] is 2.35 µM (active).

With `CN(C(=O)c1ccc(F)cc1C(F)(F)F)C1CCN(c2nnc(-c3ccnn3C)c3ccccc23)CC1`, in test [1], the max response is 1.04% (inactive). Also, the remaining parasite growth % (stronger effect = lower value) in test [2] turned out to be 59.4%. The activity, percent of control in test [3] was 71.6%. The molecule also had a parasite growth, % of DMSO control in test [5] of 16.1%. Besides, the parasite growth remaining, % of DMSO control (lower = more inhibition) in test [6] came to 61.1%. Moreover, the parasite growth, % of control (lower = inhibition) in test [7] amounted to 45.1%. For the same molecule, in test [9], the cell viability, % of control (lower = more cytotoxic) was found to be 13.6%. The viability (% of control) in [10] stood at 80.2%. Further, the Potency entry in [11] and in test [12] was “inactive” throughout. Besides, the Potency in [15] was 20.9 µM (active).

In the case of `CN(C)c1ccc(Nc2nc(N)n(C(=O)c3c(F)cccc3F)n2)cc1`, the max response in [1] is -28% (inactive). Further, the remaining parasite growth % (stronger effect = lower value) in [2] was found to be 4.41%. In test [3], this molecule returned an activity, percent of control of 8.82%. In test [4], the remaining proliferation (% of control), lower = more inhibition is 7.62%. This molecule also returned a parasite growth, % of DMSO control in test [5] of 10.5%. Also, the parasite growth remaining, % of DMSO control (lower = more inhibition) in test [6] amounted to 51.7%. In test [7], this molecule yielded a parasite growth, % of control (lower = inhibition) of 13.6%. The same molecule registered a growth, % of control in [8] of 6.51%. For the same molecule, in test [9], the cell viability, % of control (lower = more cytotoxic) stood at 73.4%. For the same molecule, the viability (% of control) in test [10] was 14.1%. In addition, the Potency entry in test [12] was “inactive”. Also, the values for the Potency in [15] and in test [13] were 5.9 µM (active) and 0.132 µM (active), respectively.

`CCc1cncnc1N1CCN(Cc2nc3ccc(C(F)(F)F)cc3[nH]2)CC1`: the max response in [1] is 8.68% (inactive). Further, the remaining parasite growth % (stronger effect = lower value) in [2] came out at 24.3%. Besides, in test [3], the activity, percent of control was 20.3%. Moreover, the remaining proliferation (% of control), lower = more inhibition in [4] came to 14%. Moreover, the parasite growth, % of DMSO control in [5] turned out to be 19.6%. Besides, the parasite growth remaining, % of DMSO control (lower = more inhibition) in test [6] worked out at 33%. The molecule also came in with a parasite growth, % of control (lower = inhibition) in test [7] of 27.9%. Also, the cell viability, % of control (lower = more cytotoxic) in test [9] turned out to be 130%. In addition, the viability (% of control) in [10] amounted to 91.1%. Further, the Potency result in test [11] and in [12] was “inactive” each time. Also, the Potency in [15] is 20.9 µM (active).

Regarding `O=C(Nc1ccc(F)c(C(F)(F)F)c1)Nc1nnc(-c2ccncc2)s1`, in test [1], the max response was 6.18% (inactive). For the same molecule, the remaining parasite growth % (stronger effect = lower value) in test [2] is 94.5%. This molecule also came in with an activity, percent of control in test [3] of 90%. The remaining proliferation (% of control), lower = more inhibition in [4] came to 67.6%. In addition, the parasite growth, % of DMSO control in test [5] stood at 19.3%. This molecule showed a parasite growth remaining, % of DMSO control (lower = more inhibition) in test [6] of 14.4%. This molecule returned a parasite growth, % of control (lower = inhibition) in test [7] of 25.2%. The molecule also displayed a growth, % of control in [8] of 4.4%. Besides, in test [9], the cell viability, % of control (lower = more cytotoxic) was 131%. The viability (% of control) in test [10] came to 101%. Besides, the Potency result in [11] and in test [12] was “inactive” in each case.

Consider `C[C@@H]1CN(Cc2ccc(F)cc2)[C@@H](C)CN1C(=O)c1cc2c(C(=O)C(=O)N(C)C)cn(C)c2cc1Cl`, for which the max response in [1] was 12.3% (inactive). Besides, the remaining parasite growth % (stronger effect = lower value) in [2] was 69.2%. The activity, percent of control in [3] came out at 79.8%. Moreover, the remaining proliferation (% of control), lower = more inhibition in test [4] was found to be 52.3%. In test [5], the parasite growth, % of DMSO control was found to be 49.5%. In addition, in test [6], the parasite growth remaining, % of DMSO control (lower = more inhibition) was found to be 83.2%. The molecule also registered a parasite growth, % of control (lower = inhibition) in [7] of 48.6%. The growth, % of control in [8] worked out at 47.5%. In addition, in [9], the cell viability, % of control (lower = more cytotoxic) came out at 160%. In addition, the viability (% of control) in test [10] was found to be 70.3%. Moreover, the Potency entry in test [11] and in [12] was “inactive” in each case. Moreover, the Potency in test [13] was 23.5 µM (active).
